# Assay outcomes from PubChem.
# This is one part of a sample in which hits are shown more often than they occur.
# CHX counter: Cycloheximide Counterscreen for Small Molecule Inhibitors of Shiga Toxin | AID 2314, 2010 | cell reporter, cycloheximide protein synthesis inhibition counterscreen | max response, % | 300,000 tested, 12% active; in the data active = max response mostly above about 13%, no sharp cut-off; inactive = mostly below about 14%; also: read at 38.3 µM for the half of the compounds with a filed dose
# Shiga toxin inh: A qHTS for Small Molecule Inhibitors of Shiga Toxin; Vero cells, Shiga toxin protein synthesis inhibition reporter; inhibition, % at 38.7 µM; 290,000 tested, 9.2% active; AID 2315, 2010; in the data active = inhibition mostly above about 28%, no sharp cut-off; inactive = mostly below about 43%
# Sm TGR block: qHTS Assay for the Inhibitors of Schistosoma Mansoni Peroxiredoxins; Schistosoma mansoni thioredoxin glutathione reductase (TGR), Q962Y6; purified TGR, DTNB reduction, TNB absorbance 405 nm; 360,000 tested, 3% active; AID 485364, 2010; Potency, µM (titrated, usually from 114 µM), usual class: inhibitors; also: nearly all actives have a fitted effect of over 60% in size
#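 Kinetic colorimetric format: TGR-catalysed, NADPH-driven DTNB reduction monitored via TNB absorbance. Enzyme dispensed at 20 nM; compound exposure 15 min at room temperature before reaction start.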
# Tb PYK inh: qHTS of Trypanosoma Brucei Inhibitors. pyruvate kinase (Trypanosoma brucei), Q57TT1. TbPYK enzyme, Kinase-Glo Plus ATP luminescence, 45 min. Potency, µM (top dose mostly 76.8 µM), hits mostly inhibitors. 410,000 tested, 0.12% active. AID 624173, 2012; also: nearly all actives have a fitted effect of over 50% in size
#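 In this concentration-response screen, enzyme-free wells defined baseline while DMSO plates tracked drift. Each reaction combined TbPYK, substrate, compound and 130 uM ADP for 45 min at room temperature. Kinase-Glo Plus luminescence gave the signal.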
# Giardia FBPA inh: qHTS Assay for Inhibitors of Fructose-1,6-bisphosphate Aldolase from Giardia Lamblia | Potency, µM (series often up to 59.6 µM), usual class: inhibitors | A8B2U2 | purified Giardia FBPA | 290,000 tested, 0.71% active; also: nearly all actives have a fitted effect of over 55% in size
# Target sequence (A8B2U2 whole entry, looked up): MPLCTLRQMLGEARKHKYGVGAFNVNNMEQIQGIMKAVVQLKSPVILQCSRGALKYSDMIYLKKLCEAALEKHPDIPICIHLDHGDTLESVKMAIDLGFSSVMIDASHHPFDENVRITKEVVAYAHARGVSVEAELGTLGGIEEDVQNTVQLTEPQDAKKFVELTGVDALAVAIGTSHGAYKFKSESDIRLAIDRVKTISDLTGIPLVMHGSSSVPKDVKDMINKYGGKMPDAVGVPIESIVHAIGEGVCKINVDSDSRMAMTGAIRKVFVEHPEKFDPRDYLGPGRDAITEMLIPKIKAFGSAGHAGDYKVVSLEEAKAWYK
#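 40 nM FBPA preincubated 10 min at RT with compound (up to 57.5 uM final), then substrate plus GAPDH/TPI/NAD/arsenate coupling and diaphorase/resazurin added. Fluorescence read after 20 min at RT, 525/598 nm.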
# LmPK inh: qHTS Assay for Inhibitors of Leishmania Mexicana Pyruvate Kinase (LmPK); Q27686; purified LmPK, Kinase-Glo ATP luminescence, 1 h; Potency, µM (highest dose often 57.5 µM), usual class: inhibitors; 290,000 tested, 0.37% active
#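 ATP generated from ADP (0.1 mM) and PEP (0.5 mM) by 0.1 nM LmPK over 1 h at room temperature (pH 7.2 imidazole buffer) was detected by coupled luciferase luminescence. Values were normalized to uninhibited and no-enzyme wells.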
# A number is an active result; n = inactive; u = inconclusive; x = no result given; + = active, no number; [ ] = another dose, or the depositor's remark. Unless noted, calls follow the shape of the dose curve; as a rule, active = well fitted curve in the direction sought with a large enough effect; inconclusive = small, poorly fitted or top-dose-only effect, or another doubt; inactive = no such curve, though single readings can be large; an effect the other way counts as inactive or inconclusive.
SMILES,CHX counter,Shiga toxin inh,Sm TGR block,Tb PYK inh,Giardia FBPA inh,LmPK inh
CCCN(CCC)CCCNC(=O)C1CCN(c2nc3ccc(CC)cc3s2)CC1,x,x,n,n,x,x
CC(=O)c1cccc(NC(=O)NNC(=O)CCC(=O)Nc2ccc(C)c(C)c2)c1,n,n,n,n,n,n
COc1ccc(CNC(=O)CN=C2NC(=O)C(c3ccccc3)(c3ccccc3)N2)cc1,n,31,n,n,n,n
CCOC(=O)CC(=O)CSc1nnc(Cn2c(=O)sc3ccccc32)n1C,n,n,n,n,n,n
CC(C)=CCC/C(C)=C/CO/N=C1/C[C@@H](O)[C@@H](O)[C@@H]2[C@H]3C(=O)N(c4ccc(F)cc4F)C(=O)[C@@H]3CC[C@H]12,x,x,x,x,n[12.9 µM],x
O=C(CSc1n[nH]c(=O)n1Cc1ccco1)c1ccc2c(c1)OCCO2,40.3,87.7,n,n,n,n
CC1CCN(c2ccccc2NC(=O)c2ccc([N+](=O)[O-])o2)CC1,n,n,n,n,x,n
COc1ccccc1C(=O)Nc1nc(-c2ccccc2)ns1,x,x,n,n,x,x
O=C1C2ON(c3ccccc3)C(c3ccncc3)C2C(=O)N1c1ccc(Br)cc1 (stereo not drawn),n,n,44.7µM,n,n,n
O=C(N/N=C/c1ccc(-c2cccc(C(F)(F)F)c2)o1)c1ccccc1Br,11,74,n,n,n,n
CCc1ccc(NC(=O)c2cnn3ccccc23)cc1,43,n,n,n,n,n
COc1c(C(=O)NNC(=O)c2ccccc2Cl)csc1Br,49,76,n,n,n,n
Cc1ccsc1C(=O)Nc1ccc(O)c(-c2nc3ccccc3s2)c1,18,n,n,n,n,n
CCOC(=O)CSc1nc2cc3c(cc2cc1C#N)OCCO3,32.8,90.5,n,n,n,n
Nc1ccccc1-c1ccc([N+](=O)[O-])cc1,x,x,x,n,x,x
CN1c2ccccc2C(=O)C(=C2SCCCS2)S1(=O)=O,24.9,n,n,n,n,n
Cc1nc(N)c(C#N)c(-c2ccccc2)c1C,n,n,n,n,n,n
N[C@H]1CN(c2c(F)cc3c(=O)c(C(=O)O)cn(C4C[C@@H]4F)c3c2Cl)CC12CC2 (stereo partly drawn),x,x,x,n,x,x
CS(=O)(=O)c1ccccc1-c1nc(-c2cccc(Cl)c2)no1,n,n,n,n,n,n
CC(OC(=O)c1ccc(O)cc1)C(=O)Nc1nc(-c2ccccc2)cs1 (stereo not drawn),x,x,n,n,x,x
Cc1nn(-c2cccc(Cl)c2)c(Cl)c1/C=N/NC(=O)c1cccnc1,17,n,n,n,n,n
Fc1ccccc1/C=N/Nc1ncnc2ccccc12,40.5,n,n,n,n,n
COc1cccc(C(=O)N/N=C(\CC(C)C)c2ccccc2)c1,22,55,n,n,n,n
COc1nc(N)nc(NC23CC4CC(CC(C4)C2)C3)n1,15.4,20.6,n,n,n,n
O=C(NCC(c1ccco1)N1CCN(c2ccccc2)CC1)OCc1ccccc1 (stereo not drawn),n,n,n,n,n,n
SMILES,CHX counter,Shiga toxin inh,Sm TGR block,Tb PYK inh,Giardia FBPA inh,LmPK inh
CC(C)OC(=O)c1ccc2nc3ccccc3nc2c1,87,125,n,n,n,n
COc1ccc(/C=C/C(=O)NCCSCc2ccco2)cc1OC,n,n,10µM,n,n,n
COc1ccc(N2Cc3ccccc3C2=NC(=O)c2ccc(C)cc2)cc1OC,n,n,n,n,u,n
CCN(CC)S(=O)(=O)c1ccc(C(=O)Nc2nnc(-c3ccco3)o2)cc1,n,n,n,n,u,n[11.5 µM]
Cc1cccc(NC(=O)CSCc2nc3c(nnn3Cc3ccc(F)cc3)c(=O)[nH]2)c1C,n,n,n,n,n,n
Cc1nn(-c2ccccc2)c2sc(C(=O)Nc3cccc(Br)c3)cc12,x,x,n,n,x,x
COc1cc(C2CC(=O)N(Cc3ccc(F)cc3)c3ccccc3S2)cc(OC)c1OC (stereo not drawn),x,x,n,n,x,x
CCCCC/C=C\C/C=C\C/C=C\C/C=C\CCCCCC(N)=O,x,x,x,x,n,x
COc1ccc(-c2noc(Cn3c(=O)c4ccccc4n(CC(=O)Nc4cccc(OC)c4)c3=O)n2)cc1,x,x,n,n,x,x
Cc1ccc2nc(NCc3ccccc3)c(C=NCc3cccnc3)c(=O)n2c1,14,30,n,n,n,n
COc1ccccc1C(=O)N/N=C(\C)c1ccc(NC(=O)Cc2ccccc2)cc1,n,n,n,n,x,n
O=C(Oc1ccc(/C=N/NC(=O)c2ccccc2O)cc1)c1ccccc1,16,n,n,n,n,n
CC(C)Cc1nc(S(=O)(=O)c2ccc(Cl)cc2)c(N2CCOCC2)o1,n,n,2.2µM,n,n,n
Cc1ccc(NC(=O)C2C3/C=C\CCCCC32)cc1C (stereo not drawn),37,n,n,n,x,n
Oc1ccccc1-c1nnc(COc2ccccc2)o1,27,n,n,n,n,n
CC(=O)Oc1ccc(N2C(=O)[C@@H]3[C@H](C2=O)[C@H]2c4ccccc4C=NN2[C@@H]3C(C)=O)cc1,n,n,n,n,n,n
Cc1occc1C(=O)N=Nc1c(O)n(C)c2ccccc12,36,58,n,n,n,n
CN(C)c1cc(Cl)c2nonc2c1N,n,n,50.1µM,n,n,n
FC(F)(F)c1ccccc1NC(=S)N/N=C1\CC2CC=CC12 (stereo not drawn),23,77,n,n,n,n
Cc1ccc(C)c(/C(O)=C2\C(=O)C(=O)N(CCCN3CCOCC3)C2c2cccnc2)c1 (stereo not drawn),n,n,28.2µM,n,n,n
C=CCNC(=S)NNC(=O)c1csc(CC)c1,n,n,n,n,n,n
CC(=O)C(Cc1ccccc1)NC(=O)CCl (stereo not drawn),n,n,u,n,n,n
[N-]=[N+]=Nc1ccc(C(=O)CSC[C@H](NC(=O)CC[C@H](N)C(=O)O)C(=O)NCC(=O)O)cc1,x,x,x,x,n,x
CC(C)CNS(=O)(=O)c1ccc(CCC(=O)NCc2ccco2)cc1,n,n,44.7µM,n,n,n
Cc1cccc(NC(=O)CSc2nc3c(sc4ccccc43)c(=O)n2CCCC(=O)NC2CCCC2)c1,x,x,n,n,x,x
Cc1cccc(C(=O)N[C@H](C(=O)OCC(=O)NC(=O)c2cccn2C)C(C)C)c1,32,n,n,n,n,n
CC(C)(C)c1[nH]nc2c1C(c1ccoc1)C(C#N)=C(N)O2 (stereo not drawn),n,n,n,n,n,n
Nc1ccc(Oc2c(Cl)cccc2Cl)nc1,n,n,u,n,n,n
CC(=O)NC(CCS(C)(=O)=O)C(=O)Nc1cccc(C(C)=O)c1 (stereo not drawn),n,n,45µM,n,n,n
